# High-throughput results deposited in PubChem BioAssay by several laboratories.
# Anthrax LF inh2: Bacillus anthracis LF protease inhibitors, primary screen, biochemical, multiplex microsphere, MLPCN library; multiplex microsphere protease cleavage assay; AID 588501, 2011; inhibition, % at 10 µM; 360,000 tested, 0.12% active; Lethal factor (Bacillus anthracis), P15917; further: plate controls were buffer without enzyme for full effect and enzyme alone for no effect
# BoNT A protease: BoNT/A light chain protease inhibitors, primary screen, biochemical, flow cytometry, MLPCN library. Botulinum neurotoxin type A light chain protease (Clostridium botulinum A str. ATCC 3502). multiplex microsphere protease substrate cleavage. inhibition, % at 10 µM. 360,000 tested, 0.17% active; further: plate controls were buffer without enzyme for full effect and enzyme alone for no effect
# BoNT F protease: BoNT/F light chain protease inhibitors, primary screen, biochemical, flow cytometry, MLPCN library; inhibition, % at 10 µM; 360,000 tested, 0.22% active; AID 588497, 2011; Multiplex microsphere protease cleavage assay; Botulinum neurotoxin type F light chain protease (Clostridium botulinum); in the data active means inhibition above about 35%, passing the limit was not always enough; inconclusive means no clear call, values can overlap the other calls; further: plate controls were buffer without enzyme for full effect and enzyme alone for no effect
# MazF activator: activators of E. coli MazEF toxin-antitoxin RNase, primary screen, biochemical, fluorescence, uHTS; Endoribonuclease toxin MazF (Escherichia coli (strain K12)), P0AE70; FAM/BHQ RNA-DNA oligo cleavage fluorescence, 5 h; activation, % at 20 µM; 350,000 tested, 0.32% active; AID 504720, 2011; in the data active means activation above about 50%
# Target sequence (P0AE70 whole entry, looked up): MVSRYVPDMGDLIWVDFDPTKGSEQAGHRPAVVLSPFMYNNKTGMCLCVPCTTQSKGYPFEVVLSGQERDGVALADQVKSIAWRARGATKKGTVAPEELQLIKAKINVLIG
# Autofluor counter: counter-screen for toxin protease inhibitors: compound fluorescence; fluorescence intensity (test concentration not listed); 360,000 tested, 3.1% active; AID 624483; compound autofluorescence counterscreen, microsphere flow cytometry; hits give high values; in the data active means fluorescence intensity above about 16000; inconclusive means no clear call, values can overlap the other calls
# Active calls of the source: *; ? = inconclusive; nt = not tested or not shown; ! = not active in a repeat. This is a sample that favours compounds with a hit; in the whole collection about 3.7% have one here. Unless noted, no stated cut-off is given here; in the data, active means inhibition above about 30%; inconclusive means no clear call, values can overlap the other calls; inactive means below that.
SMILES,Anthrax LF inh2,BoNT A protease,BoNT F protease,MazF activator,Autofluor counter
COc1ccc(C(=O)N2CCCCC2c2cc(C(=O)Nc3cccc(C#N)c3)no2)cc1 (stereo not given),-7,-1,-10,nt,3886
O=S(=O)(N/N=C/c1cccnc1)c1ccc(Cl)c(Cl)c1,7,?,?,-4,4438
COc1cccc(NC(=O)Nc2ccc3c(c2)N(C)C(=O)CS3)c1,8,-2,-3,8,10487
Cc1nc2sc3c(c2c(=O)n1N)CCC3,-1,-1,-1,4,4292
O=C(CCCn1c(=S)[nH]c2ccsc2c1=O)NCc1ccco1,-4,1,2,-1,19127*
O=c1[nH]cc(F)c(=O)n1C1OC(CO)C(O)C1O (stereo not given),2,0,-1,nt,5978
CC1=C(C(=O)N2CCCCCC2)CC(CC(=O)NC2CCCC2)C(=O)N1CCC1=CCCCC1 (stereo not given),-8,0,1,nt,5386
CN(c1cccc(NC(=O)CN(c2ccc(C34CC5CC(CC(C5)C3)C4)cc2)S(C)(=O)=O)c1)S(C)(=O)=O,6,?,34,3,6132
CCOC(=O)c1c(C)c(C(=O)NCCN2CCOCC2)c(C)n1C,-14,13,13,0,13279
O=C(Nc1cccc(O)c1)N1CCOCC1,-1,0,3,0,2893
Fc1ccc(CN2CCCCCCC2)cc1F,-4,-2,-3,0,16629*
COc1ccc(-c2ccc(/C=C3/C(=N)N4C=CSC4=NC3=O)o2)c([N+](=O)[O-])c1,3,4,-3,445*,10377
Cc1nc2c(C(=O)O)cnn2c(C)c1Cc1ccccc1F,-13,?,8,-4,19848*
CCNC(=O)C1(C)CCN(C(=O)c2ccc(F)cc2Cl)C1 (stereo not given),1,0,1,nt,3361
CCOc1cccc(-c2nnc3sc(-c4cccs4)nn23)c1,1,-2,0,9,17165*
COc1cccc(OC)c1C(=O)Nc1nc(N)n(-c2ccccc2)n1,-4,-4,-6,10,17413*
CCOc1cc(/C=C2\C(=N)N3N=C(CC)SC3=NC2=O)ccc1OCCOc1ccc(NC(C)=O)cc1,0,-2,?,9,3890
CC(C)(C)Sc1ccc([N+](=O)[O-])cc1C(=O)Nc1ccncc1,-4,-1,-3,7,4637
C/C(N)=C(/C#N)C(=O)CSc1nnc(Nc2cccc(C)c2)s1,0,0,0,-14,17498*!
O=C(NCc1ccc2c(c1)OCO2)C(=O)NCC1OCCCN1S(=O)(=O)c1ccccc1 (stereo not given),-14,0,0,-8,3779
COC(=O)c1cc(Cl)c(NC(=O)/C=C/c2ccc(Cl)cc2)cc1OC,-1,-2,-3,-34,20164*
CC(O)(CS(=O)(=O)Cc1ccccc1)C(=O)Nc1cccc(C(F)(F)F)c1 (stereo not given),0,1,1,1,20560*
CCOC(=O)C1=C(C)NC(C)=C(C(=O)OCC)C1C(=O)OCC(=O)N(C)Cc1ccccc1,-4,1,8,-2,3088
Cc1cc(C)n(-c2nc3ccccc3nc2N2CCN(S(=O)(=O)c3ccc(F)c(C)c3)CC2)n1,11,24,12,-12,7375
O=C(NCc1ccc(F)cc1)c1cc(C2CCCCN2S(=O)(=O)c2ccc(F)cc2F)on1 (stereo not given),-10,-1,-9,nt,3174
SMILES,Anthrax LF inh2,BoNT A protease,BoNT F protease,MazF activator,Autofluor counter
CC(C)(C)C1CCC(=NNS(=O)(=O)c2ccc(Br)cc2)CC1 (stereo not given),1,2,?,66*,2657
O=C(COC(=O)c1cnccn1)NCCc1ccccc1,-14,0,1,-3,?
CCCc1nc2c(C)cc(Br)cn2c1Cc1ccc(C)cc1,-8,3,-11,nt,6746
O=C(COC(=O)Cc1ccccc1[N+](=O)[O-])Nc1nnc(-c2ccccc2)o1,-2,?,18,5,?
CSc1nc(N)nc(SCC(=O)C23CC4CC(CC(C4)C2)C3)c1C#N,-4,-1,-3,-6,19688*
O=S(=O)(c1cccc2nsnc12)N1CCc2ccccc2C1,-4,?,7,1,21361*
C[C@@H]1NS(=O)(=O)[C@H]2C[C@@H]3C=C[C@]2(O3)[C@H]1OC(=O)c1ccc(C(C)(C)C)cc1,-7,0,-2,9,3074
C=CCN1CC(c2nc3ccccc3n2CCOc2ccccc2)CC1=O (stereo not given),0,-2,-4,-5,22558*
Cc1cc2ccccc2nc1SCC(=O)Nc1nc(-c2ccccc2)cs1,0,0,-2,-16,16277*
Cc1cccc(-n2ncc3c(N4CCCc5ccccc54)ncnc32)c1,-6,1,0,-3,20241*
CC1=C(C(=O)Nc2cc(C)ccc2C)C(c2cccs2)NC(=S)N1 (stereo not given),0,-5,-6,3,21275*
COc1ccc(N2C(=O)CC(N3CCN(c4ccc(S(C)(=O)=O)cc4)CC3)C2=O)cc1 (stereo not given),-1,2,-1,4,18815*
O=C(Cn1nc(C(F)(F)F)c2c1CCC2)N1CCN(c2ccccc2)CC1,-2,-2,-1,1,23434*
O=C(Nc1c(C(=O)N2CCCC2)cnn1-c1ccccc1)c1cccc(F)c1,2,?,-4,3,21118*
CCOC(=O)c1ccc2nc(C)c(C)nc2c1,0,0,-13,5,4388
Cc1cc2nc(C)n(CCCN)c2cc1C,3,2,7,1,22118*
CC(OC(=O)CC1CCCCC1)C(=O)Nc1ccc(F)cc1 (stereo not given),-2,0,0,2,6056
CCOC(=O)C1CCCN(C(=O)c2ccc3sccc3c2)CC1 (stereo not given),-3,0,-4,nt,3182
CCCOc1ccc(C(=O)c2nc3c(n2O)CCCCC3)cc1,4,1,-5,10,23225*
CC(=O)N1N=C(c2ccc3nccnc3c2)CC1c1ccccc1 (stereo not given),-8,1,2,-5,20160*
Cc1ccc(C)c(N2N=C(C(=O)OCc3nnc(-c4cccs4)o3)CCC2=O)c1,3,0,-8,2,5732
CC(C)=CCSc1nnc([C@@H](NC(=O)OC(C)(C)C)C(C)C)o1,-2,?,0,-4,22591*
COc1ccccc1OC(C)c1nnc(SCC(=O)Nc2c(C)n(C)n(-c3ccccc3)c2=O)n1-c1ccccc1 (stereo not given),-1,4,4,3,21279*
COc1cc(Sc2ccc(C)cc2)c(OC)cc1N,-9,22,-48,8,2436
